PubChem BioAssay AID1345085 (National Center for Advancing Translational Sciences (NCATS), 2018)
Records with an inconclusive call do not appear. A number with no mark means an inactive call. Activity calls are given as the source filed them. Calls come from the whole dose curve; as a rule, active = well fitted cell-killing curve with a large enough effect; inconclusive = small, poorly fitted or top-dose-only effect, or effect the other way; inactive = no such curve, though single readings can be large or run the other way.
% is set by controls: 0 for no effect and ±100 for the full control effect; potency is the fitted concentration of half-maximal effect.
Note: nearly all actives have a fitted effect of over 55% in size.

The molecules below were run on PA-1 (assay: Confirmatory qHTS for gynecologic anti-cancer compounds from libraries of approved drugs and bioactive compounds). Conditions: gynecologic cancer cell panel viability, ATPlite luminescence, 48 h; series mostly up to 57.6 µM; activity change, negative = viability loss: at the top concentration.
Summary of the method: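 IC50 values derive from an ATPlite ATP-content luminescence assay following 48 h treatment at 37 C. Each compound ran as an 11-concentration, threefold series (57.5 uM to 0.977 nM); HEK 293T served as control line for selectivity index.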
For COc1cc(F)c(F)c(Nc2ccc(I)cc2F)c1NS(=O)(=O)C1(CC(O)CO)CC1 (centres undefined), the “activity change, negative = viability loss” value was -22.7%.
In the case of CCC(=O)N1CCN(c2ccc(-n3c(=O)ccc4cnc5ccc(-c6cnc7ccccc7c6)cc5c43)cc2C(F)(F)F)CC1, the Potency was 0.627 µM (active).
COC(C(=O)N1Cc2[nH]nc(NC(=O)c3ccc(N4CCN(C)CC4)cc3)c2C1)c1ccccc1 (centres undefined) was tested, and the Potency was 7.69 µM (active).
In the case of CN(C)c1ccc2nc3ccc(=[N+](C)C)cc-3sc2c1, the Potency was 21.7 µM (active).
CC(C)C[C@H](NC(=O)[C@H](Cc1ccccc1)NC(=O)c1cnccn1)B(O)O was tested, and the Potency was 0.0385 µM (active).
In the case of CC(C)CC(=O)Nc1n[nH]c2c1CN(C(=O)C1CCN(C)CC1)C2(C)C, the Potency was 0.172 µM (active).
COc1ccccc1N1CCN(CC(O)COc2cccc3ccccc23)CC1 (centres undefined) was tested, and the “activity change, negative = viability loss” value was -27.1%.
In the case of Cc1[nH]c2ccccc2c1CCNCc1ccc(/C=C/C(=O)NO)cc1, the Potency was 0.122 µM (active).
For C[C@]12CCC(=O)C=C1CC[C@@H]1[C@@H]2[C@@H](O)C[C@@]2(C)[C@H]1CC[C@]2(O)C(=O)CO, the Potency was 21.7 µM (active).
With Nc1cccc(-c2cc3c(Oc4cccc(O)c4)ncnc3[nH]2)c1 the Potency was 9.68 µM (active).
In the case of CN1C2CCC1CC(OC(=O)[C@H](CO)c1ccccc1)C2 (some centres undefined), the “activity change, negative = viability loss” value was -5.44%.
In the case of CC(C)C[C@H](NC(=O)[C@@H](NC(=O)c1cccc(-c2ccccc2)n1)[C@@H](C)O)B(O)O, the Potency was 0.0385 µM (active).
For O=C(NOC[C@H](O)CO)c1ccc(F)c(F)c1Nc1ccc(I)cc1F, the Potency was 3.85 µM (active).
COc1ccc(-c2cc3nccn3c(Nc3ncccc3C(N)=O)n2)cc1OC was tested, and the Potency was 6.11 µM (active).
